# What was measured:
# Assay in all cases: PBM binding z-score (relative to random genomic background probes); higher = stronger binding; sequences stand for … in GC…GCGATTGACAGCGTAGAATGAAGG
# [1] = tested on: FXR:RXRa (NR concentration 270 nM, RXRa partner concentration 90 nM)
# Outline: (§1)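 For binding z-scores, the reference was random background probes on custom Agilent 4×180K protein-binding microarrays. These arrays were incubated 1 h with ligand-free nuclear receptor dimers in PBS pH 7.4, 2% milk, 0.02% Triton X-100, 1 mM DTT, 0.2 mg/mL BSA and 0.4 mg/ml salmon testes DNA. Fluorescence was scanned after antibody detection of each partner (one per run) and regression-normalized.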
# [2] = tested on: LXRa:RXRa (NR concentration 270 nM, RXRa partner concentration 90 nM)
# Outline: as §1
# [3] = tested on: LXRa homodimer (NR concentration 270 nM)
# Outline: as §1
# [4] = tested on: LXRb:RXRa (NR concentration 270 nM, RXRa partner concentration 90 nM)
# Outline: as §1
# [5] = tested on: LXRb homodimer (NR concentration 270 nM)
# Outline: as §1
# [6] = tested on: PPARa:RXRa (NR concentration 270 nM, RXRa partner concentration 90 nM)
# Outline: as §1
# [7] = tested on: PPARg:RXRa (NR concentration 180 nM, RXRa partner concentration 90 nM)
# Outline: as §1
# [8] = tested on: PPARg:RXRa 270nM:90nM, anti-RXR (NR concentration 270 nM, RXRa partner concentration 90 nM)
# Outline: as §1
# [9] = tested on: PPARg:RXRa 30nM:10nM, anti-RXR (NR concentration 30 nM, RXRa partner concentration 10 nM)
# Outline: as §1
# [10] = tested on: PPARg:RXRa 90nM:30nM, anti-RXR (NR concentration 90 nM, RXRa partner concentration 30 nM)
# Outline: as §1
Sequence,PBM binding z-score [1],PBM binding z-score [2],PBM binding z-score [3],PBM binding z-score [4],PBM binding z-score [5],PBM binding z-score [6],PBM binding z-score [7],PBM binding z-score [8],PBM binding z-score [9],PBM binding z-score [10]
GCATAAAGGTAATACAAGGTGAAAGTCCGATTGT,0.963,4.21,0.396,1.65,-0.394,2.06,0.943,1.72,0.61,0.948
CCTAGTGGGTCAAGGTCACACACGCTATAGGTAC,5.66,4.37,1.16,3.95,0.411,5.54,8.69,7.42,5.3,6.95
TAACCAAGGTGAAGGTCGTTGATCCCTCTGTAGA,2.07,2.07,0.0328,1.66,-0.394,2.58,3.03,3.53,2.15,4.01
AGTCATAGTTCAGGACGAGGTAACGTAAAGCACG,1.09,1.13,-0.0495,0.662,0.0216,1.54,1.53,1.53,0.782,0.867
CCTGCTGGGCCAAAGGTCATTGATTCCAATGCTC,5.24,5.14,3.92,4.66,0.872,5.78,9.98,8.99,8.27,9.45
CGTCAAAGTTCAACTAAGGTAACGTCAAGCACGC,7.22,6.46,4.23,4.17,2.06,5.14,5.08,5.67,2.61,4.36
TCTGCTAGGTCAACGAAGGTCAGCTAATCTGCTA,4.67,5.5,2.58,3.81,0.162,4.32,3.83,4.05,2.3,3.7
TAGCCTAGGTAAGATCGGGCCAGTATACGCTATA,-0.504,-0.787,-0.612,-0.831,-1.39,-0.58,0.0812,-0.494,-0.743,-0.292
GCGCGGAGGACAAGGTCAGAGCTTTGTCCGTAGA,1.64,1.37,-0.378,1.01,-1.25,2.27,0.135,1.16,-0.943,0.36
TCGAGTAGGTTACCAATGTGGCATTCAGCTTTCT,0.261,1.41,-0.667,0.671,0.104,0.803,0.268,1.09,0.936,1.08
AGAACGAGGCCACGCTGAGTTGATAGCAGAGTAG,0.0545,-0.515,-0.521,-0.809,-0.992,0.356,0.903,0.196,-0.0987,0.189
GCAGACAGGTGAAACGCAGGTAAGTCAGGGTGGC,-0.334,-0.134,-0.679,-0.502,-0.938,0.476,0.369,-0.16,-0.946,-0.534

# Source: the supplement of paper PMC6555819
